From PubChem BioAssay (EPA / NIEHS)
Activity calls are given as the source filed them. Rule for the calls: active = hit-call score of the fitted dose curve at least 0.9, where 1 is the maximum; inactive = score below 0.9.

Key:
[1] = APR_HepG2_P-H2AX_72hr: Apredica 72-hour HepG2 Assay for H2AX Phosphorylation (AID 2282916); details: imaging, actives raise or lower the signal;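 note: phospho-histone H2A.x immunostain intensity per cell marking DNA damage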
How it was run: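 Human hepatoma HepG2 cells are dosed across ten concentrations (0.39 to 200 uM, 0.5% v/v DMSO) and incubated 72 hr. Phospho-histone H2A.x is then detected by antibody staining alongside c-Jun and Hoechst, and quantified by automated fluorescence imaging.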

[2] = APR_HepG2_MitoMembPot_72hr: Apredica 72-hour HepG2 Assay for Mitochondrial Membrane Potential (AID 2282917); details: imaging, actives raise or lower the signal
How it was run: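 HepG2 cells exposed 72 h to compounds at 0.39–200 uM (0.5% v/v DMSO, duplicates); MitoTracker Red CMXRos 250 nM loaded 30 min before 3.7% formaldehyde fixation, imaged by HCS fluorescence. Bidirectional fit versus DMSO.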

[3] = APR_HepG2_MitoticArrest_72hr: Apredica 72-hour HepG2 Assay for Mitotic Arrest (AID 2282918); details: high-content imaging, actives raise or lower the signal
How it was run: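 Read-out is phospho-histone H3 immunofluorescence with Hoechst nuclear segmentation, imaged at 20x. Human HepG2 liver cells received ten concentrations (0.39–200 uM, final DMSO 0.5% v/v) for 72 hr before fixation. Gain or loss of signal was fitted relative to DMSO.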

[4] = APR_HepG2_MicrotubuleCSK_72hr: Apredica 72-hour HepG2 Assay for Microtubule CSK Stabilty (AID 2282919); details: HepG2 microtubule cytoskeleton, high-content imaging, actives raise or lower the signal
How it was run: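 Ten-point dosing (0.39–200 uM, 0.5% DMSO) of HepG2 for 72 hr, with taxol as the cytoskeletal positive control. The cells were formaldehyde-fixed and then stained with alpha-tubulin/Cy5 and Hoechst. Imaging at 20x used a −2 um Z offset for tubulin.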

[5] = APR_HepG2_P-H2AX_24hr: Apredica 24-hour HepG2 Assay for H2AX Phosphorylation (AID 2282920); details: high-content imaging, actives raise or lower the signal
How it was run: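 HepG2, 24 hr, cpd 0.39–200 uM (10 conc, duplicate), DMSO 0.5% v/v final. Fix 3.7% formaldehyde, Triton X-100 permeabilize, anti-phospho-H2A.x 1:200 + Hoechst 2 ug/mL. Imaged, bidirectional fit vs DMSO.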

[6] = APR_HepG2_StressKinase_72hr: Apredica 72-hour HepG2 Assay for Stress Kinase (AID 2282921); details: HepG2 stress kinase (phospho-c-Jun) imaging, actives raise or lower the signal
How it was run: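 After a 72 h compound treatment spanning 0.39 to 200 uM, formaldehyde-fixed cells are labelled for phosphorylated c-Jun and nuclei, imaged by automated fluorescence microscopy, and activity is fitted in both directions relative to DMSO controls.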

[7] = APR_HepG2_StressKinase_24hr: Apredica 24-hour HepG2 Assay for Stress Kinase (AID 2282922); details: HepG2 stress kinase (phospho-c-Jun) imaging, actives raise or lower the signal
How it was run: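 After 24 hr compound treatment (up to 200 uM, final DMSO 0.5% v/v), HepG2 cells are fixed and multiplex-labeled; phospho-c-Jun intensity is captured by high-content fluorescence imaging and analyzed relative to DMSO.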

[8] = APR_HepG2_p53Act_72hr: Apredica 72-hour HepG2 Assay for p53 Activation (AID 2282923); details: high-content imaging, actives raise or lower the signal;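 note: average cellular p53 protein immunofluorescence intensity in HepG2 cells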
How it was run: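 Imaging-based endpoint: after 72 hr compound exposure (up to 200 uM, 0.5% DMSO), fixed and permeabilized monolayers were labelled with anti-p53 antibody and imaged; signal change in either direction was fitted relative to DMSO controls.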

[9] = APR_HepG2_MitoMass_72hr: Apredica 72-hour HepG2 Assay for Mitochondrial Mass (AID 2282924); details: high-content imaging, actives raise or lower the signal;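 note: MitoTracker Red CMXRos stain intensity per cell imaged as mitochondrial mass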
How it was run: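 Steps: treat HepG2 72 hr (0.39–200 uM, duplicate wells); load MitoTracker Red CMXRos, 250 nM, 30 min; fix with 3.7% formaldehyde, permeabilise with 0.5% Triton X-100; capture images, nuclei via Hoechst 33342; fit bidirectionally against DMSO.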

[10] = APR_HepG2_NuclearSize_72hr: Apredica 72-hour HepG2 Assay for Nuclear Size (AID 2282925); details: high-content imaging, actives raise or lower the signal
How it was run: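 Compounds (0.39–200 uM, final DMSO 0.5%) were applied to HepG2 for 72 hr. Cells were then formaldehyde-fixed, permeabilized and labelled with Hoechst 33342. Nuclear diameter was quantified from six images per well.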

Measured: AC50

CCC(C)(C)C(=O)O[C@H]1C[C@@H](C)C=C2C=C[C@H](C)[C@H](CC[C@@H]3C[C@@H](O)CC(=O)O3)[C@H]21
active: [1] 58.8 µM | [3] 2.62 µM | [5] 73.8 µM | [6] 100 µM | [7] 115 µM | [8] 29.6 µM | [9] 0.559 µM
inactive: [2] | [4] | [10]

O=c1[nH]c2ccc(S(=O)CCN3CCC(Cc4ccc(F)cc4)CC3)cc2o1 (stereo unspecified)
inactive: [2] | [3] | [4] | [5] | [6] | [7] | [8] | [9] | [10]
active: [1] 111 µM

Oc1ccc2c(c1)-c1ccccc1C2
active: [1] 89 µM | [2] 106 µM | [3] 80.3 µM | [5] 117 µM | [8] 47.7 µM
inactive: [4] | [6] | [7] | [9] | [10]

CC(=O)OCCC(C)C
inactive: [1] | [2] | [3] | [4] | [5] | [6] | [7] | [8] | [9] | [10]

O=C(O)CC(O)C(=O)O (stereo unspecified)
inactive: [1] | [2] | [3] | [4] | [5] | [6] | [7] | [8] | [9] | [10]

COc1ccc(/C=C/S(=O)(=O)NC(=O)c2ccc(C)cc2Cl)cc1
active: [1] 100 µM | [2] 12.8 µM | [3] 102 µM | [8] 113 µM
inactive: [4] | [6] | [7] | [9] | [10]

CCOCCOCCOCCO
inactive: [1] | [2] | [3] | [4] | [5] | [6] | [7] | [8] | [9] | [10]

O=C1OC(=O)C2C3C=CC(C3)C12 (stereo unspecified)
inactive: [1] | [2] | [3] | [4] | [5] | [6] | [7] | [8] | [9] | [10]

O=C(O)c1cccc(Oc2ccccc2)c1
inactive: [1] | [2] | [3] | [4] | [5] | [6] | [7] | [8] | [9] | [10]

O=C1CCCCCN1
inactive: [1] | [2] | [4] | [5] | [6] | [7] | [8] | [9] | [10]

Nc1cccc(N)c1
inactive: [1] | [2] | [3] | [4] | [6] | [7] | [8] | [9] | [10]

Clc1nc(Cl)c(Cl)c(Cl)c1Cl
active: [1] 57.5 µM | [3] 34.1 µM | [6] 68.5 µM | [7] 53.2 µM | [8] 25 µM | [9] 89.9 µM | [10] 96.9 µM
inactive: [2] | [4]

CNS(=O)(=O)c1cc(C(=O)N2CCC(CCN3C4CCC3CC(n3c(C)nc5ccccc53)C4)(c3cccc(F)c3)CC2)c(Cl)cc1F (stereo unspecified)
active: [1] 11.1 µM | [4] 65.2 µM | [5] 52.9 µM | [7] 54.4 µM
inactive: [2] | [6] | [8] | [9] | [10]

NC(=O)NO
inactive: [1] | [2] | [3] | [4] | [6] | [7] | [8] | [9] | [10]

COc1cccc(-c2ccc(/C=C\CN3CCCCCC3)cc2Cl)c1
inactive: [2] | [4] | [9]
active: [1] 22.5 µM | [3] 17.6 µM | [6] 32.3 µM | [7] 69.3 µM | [8] 22.5 µM | [10] 62 µM

CCOC(=O)c1ccc(C2CCC(NC[C@H](O)COc3ccc(O)c(NS(C)(=O)=O)c3)CC2)cc1 (stereo partly specified)
inactive: [2] | [6] | [9]
active: [1] 14 µM | [3] 20.3 µM | [4] 41.9 µM | [7] 28.3 µM | [8] 14.5 µM | [10] 22.7 µM

Cc1ccc(N)cc1O
active: [2] 1.02 µM
inactive: [1] | [3] | [4] | [6] | [7] | [8] | [9] | [10]

Cc1ccc(C)c(O)c1
inactive: [1] | [2] | [4] | [5] | [6] | [7] | [8] | [9] | [10]

CN(C)c1ccc(N=NS(=O)(=O)O)cc1
inactive: [1] | [2] | [3] | [4] | [6] | [7] | [9] | [10]
active: [8] 57 µM

CCc1cc(SCc2sc(-c3ccc(C(F)(F)F)cc3)nc2CN2CCN(c3ccc(OC)cc3)CC2)ccc1OCC(=O)O
inactive: [4] | [6] | [7] | [10]
active: [1] 48 µM | [2] 116 µM | [3] 45 µM | [8] 59 µM | [9] 33.2 µM

CC[C@H](C)C(=O)O[C@H]1C[C@@H](C)C=C2C=C[C@H](C)[C@H](CC[C@@H]3C[C@@H](O)CC(=O)O3)[C@H]21
active: [1] 5.29 µM | [3] 4.53 µM | [8] 3.64 µM | [9] 131 µM
inactive: [2] | [4] | [6] | [7] | [10]

CCCCCCCCO
inactive: [1] | [2] | [3] | [4] | [6] | [7] | [8] | [9] | [10]
